# Test results as given in PubChem BioAssay (NCI).
# About 83,000 compounds went through this panel and 20% of them were active in at least one assay; those are over-represented in the sample as a whole.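 How to read the values: 0–100, growth inhibition (40 = 60% inhibited); 0, no net growth; -100 to 0, cell death (-40 = 40% of starting cells died; -100 = all dead).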 Values without a mark were called inactive. Calls of active or inactive are those of the source. How the source made its calls: active means growth percent below 10; inactive means the rest.
# Legend:
# Assay in all cases: NCI-60 one-dose screen, 48 h (100 = growth as untreated, 0 = no growth, -100 = all killed)
# Conditions in all cases: 10 µM unless noted
# [1] = system: NCI-H23 lung
# [2] = system: NCI-H322M lung
# [3] = system: HOP-62 NSCLC
# [4] = system: NCI-H460 lung
# [5] = system: HOP-92 NSCLC
# [6] = system: NCI-H522 lung
# [7] = system: A549/ATCC NSCLC
# [8] = system: 786-0 renal
# [9] = system: COLO 205 colon
# [10] = system: DU-145 prostate
# [11] = system: K-562 leukemia
# [12] = system: MALME-3M melanoma
# [13] = system: MDA-MB-231 breast
# [14] = system: RXF 393 renal
# [15] = system: SF-268 CNS
# [16] = system: SF-295 CNS
# [17] = system: SF-539 CNS
# [18] = system: UACC-257 melanoma
# [19] = system: M14 melanoma
# [20] = system: HCT-15 colon
SMILES,growth [1],growth [2],growth [3],growth [4],growth [5],growth [6],growth [7],growth [8],growth [9],growth [10],growth [11],growth [12],growth [13],growth [14],growth [15],growth [16],growth [17],growth [18],growth [19],growth [20]
CCOC(=O)c1sc(-c2ccc(OS(=O)(=O)c3ccc(Br)s3)c(C=O)c2)nc1C,11.9%,83.8%,19.6%,77.6%,26.5%,-5.7% (active),76.1%,9.63% (active),84.8%,21.2%,9.45% (active),13.2%,4.99% (active),51.7%,16.4%,32.8%,-5.53% (active),28.8%,1.87% (active),1.83% (active)
CC(=O)c1ccc2oc(=O)n(Cc3ccc(C#N)cc3)c(=O)c2c1,103%,100%,103%,106%,95.2%,99.5%,103%,103%,114%,111%,117%,96.9%,107%,114%,99.1%,99.1%,96.8%,108%,108%,98.9%
CCN1C(=O)N(c2ccccc2)C2NN=c3s/c(=C4\C(=O)N(C(C)C)c5ccccc54)c(=O)n3C21 (stereo not given),46.5%,54.4%,36.2%,5.98% (active),95.7%,14.7%,21%,28.3%,2.82% (active),9.07% (active),10.6%,65.2%,32.9%,-6.1% (active),36.7%,17.9%,-2.62% (active),76.4%,10.9%,17.7%
COc1ccc2c(c1)C=C1CSCC3=Cc4cc(OC)ccc4OC13O2,18.7%,49.2%,38.2%,6.88% (active),44.9%,15.1%,23.6%,38.6%,3.24% (active),17.7%,11%,45.2%,16.4%,5% (active),41.1%,2.44% (active),-25.4% (active),74.7%,17.2%,18.2%
CN1C(=O)N(C)C2(c3ccccc3)n3c(s/c(=C\c4ccccc4)c3=O)=NNC12c1ccccc1 (stereo not given),97.2%,95.3%,101%,91.6%,89.5%,84.3%,89.1%,98.3%,112%,93%,71.2%,86.9%,85.1%,86.8%,96.9%,97.3%,93.1%,98.3%,83.4%,89.5%
COc1ccc(CSc2nnc(SCC(=O)Nc3ccc(Cl)cc3)s2)cc1,80.5%,65.4%,89%,37.6%,78%,67.7%,62.4%,68.7%,56.1%,65.2%,15.6%,121%,72.1%,104%,70.5%,-12.6% (active),86.6%,99%,39.9%,48.1%
CC(=S)NC(=O)C(=O)/C=C1/NC(=O)C(=O)S1,97.4%,105%,100%,107%,96.5%,105%,111%,103%,124%,111%,110%,107%,103%,110%,100%,101%,102%,108%,106%,102%
O=C(Nc1ccc(I)cc1F)c1cc(Br)ccc1O,3.44% (active),7.16% (active),-5.03% (active),2.62% (active),-10.8% (active),-7.93% (active),7.17% (active),1.97% (active),46.9%,14.2%,8.5% (active),-27.4% (active),-21.2% (active),2.4% (active),7.21% (active),-64.9% (active),0.872% (active),-18.2% (active),-10.4% (active),0.459% (active)
O=S(=O)(c1ccc(NC(=S)NC23CC4CC(CC(C4)C2)C3)cc1)N1CCCCC1,95.5%,102%,107%,36.3%,-8.91% (active),74.3%,72.5%,92.3%,119%,41.4%,7.73% (active),86.5%,102%,115%,66.6%,58.1%,107%,96.9%,72.3%,82.8%
O=C(c1nc2ccccc2[nH]1)C1C(c2ccc(F)cc2)C2CC3CCCCC3N2[C@@]12C(=O)Nc1ccc(Cl)cc12 (stereo not given in full),57.2%,60.6%,71.8%,21.4%,44.2%,57.3%,29.3%,48.3%,40.3%,60.5%,29.4%,42.6%,43.3%,9.81% (active),57%,29%,55.5%,58.9%,40.7%,28%
Cc1ccc(Cc2cnc(NC(=O)CN3C(=O)/C(=C\c4ccccc4)SC3=S)s2)cc1,103%,109%,109%,103%,113%,94.7%,103%,105%,116%,111%,101%,104%,108%,113%,101%,101%,100%,107%,107%,103%
CCN(CC)CCCNc1ccnc2cc3ccccc3cc12,83.3%,76%,-9.44% (active),45.5%,55.6%,51.8%,46.6%,66.8%,74.8%,73.8%,66.3%,40.6%,56.4%,35.7%,60.2%,-34% (active),30.8%,75.5%,81.9%,43.2%
COc1ccc(-c2nnc(COc3ccc(C(=O)/C=C/c4ccco4)cc3)o2)cc1,92.1%,86.6%,75.8%,78.5%,88.4%,91.8%,87%,50.9%,44.7%,61.6%,15.3%,125%,90%,65%,58.1%,-2.9% (active),55.9%,105%,98.8%,68.3%
COc1cc(/C=C2\CCC/C(=C\c3cc(CN4CCCCC4)c(O)c(OC)c3)C2=O)cc(CN2CCCCC2)c1O,74.6%,85.9%,88.1%,72.7%,47%,87%,89.7%,72.4%,88.4%,83.1%,38.8%,90.3%,69.3%,61.7%,73.5%,96.8%,73%,95.4%,99%,52.3%
FC(F)(F)c1cccc(Nc2nc3ccccc3nc2Nc2cccc(C(F)(F)F)c2)c1,39.7%,-28% (active),2.35% (active),-59.4% (active),6.66% (active),-57.1% (active),3.08% (active),-75.3% (active),-87.2% (active),-1.33% (active),-19.6% (active),-81.6% (active),-56.3% (active),-89.6% (active),-9.63% (active),-78.9% (active),-78.7% (active),-75.1% (active),-69.9% (active),2.32% (active)
